From PubChem BioAssay (NCATS) come the findings set out here.

Results filed as inconclusive are left out. Calls of active or inactive are those of the source. Calls follow the shape of the dose curve; as a rule, active = well fitted curve in the direction sought with a large enough effect; inconclusive = small, poorly fitted or top-dose-only effect, or another doubt; inactive = no such curve, though single readings can be large; an effect the other way counts as inactive or inconclusive.

Experiment [1] is described as follows: qHTS of pediatric cancer cell lines to identify multiple opportunities for drug repurposing: Primary screen for MG 63 (6-TG R) cells (AID 1347105). Also: nearly all actives have a fitted effect of over 50% in size. In short, it runs like this: (§1)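 Plated cells (500-1,000 per well, growth media) were allowed to settle for 5 hours, treated with compound dilutions for 48 hours, then lysed with CellTiter-Glo for 15 min at room temperature before luminescence reading.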

A short description of experiment [2]: qHTS of pediatric cancer cell lines to identify multiple opportunities for drug repurposing: Primary screen for control Hh wild type fibroblast cells (AID 1347106). Also: nearly all actives have a fitted effect of over 55% in size. The essentials:
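Cells (500-1,000/well) in growth media were settled 5 h at 37 degrees C, then given compounds for 48 h. Viability was read as CellTiter-Glo luminescence. Primary runs used MIPE at 11 points (0.78 nM-46 µM) and NPC at 8 points (0.59 nM-46 µM); follow-ups used 11 points.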
(In general: Quantitative high-throughput screening tests each substance at several concentrations.)

A short description of experiment [3]: qHTS of pediatric cancer cell lines to identify multiple opportunities for drug repurposing: Primary screen for Rh30 cells (AID 1347107). Also: nearly all actives have a fitted effect of over 75% in size. The essentials:
(§2)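 Cells (500-1,000/well) rested 5 h, then received compounds for 48 h; metabolically active cells were measured by CellTiter-Glo luminescence. Final concentrations spanned up to 46 µM (MIPE, 11-point) or 0.59 nM-46 µM (NPC, 8-point) in primary screens, 11-point in follow-ups.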

The nature of experiment [4]: qHTS of pediatric cancer cell lines to identify multiple opportunities for drug repurposing: Primary screen for Rh41 cells (AID 1347108). Also: nearly all actives have a fitted effect of over 70% in size. The essentials:
as §1

Experiment [5] in a line: qHTS of pediatric cancer cell lines to identify multiple opportunities for drug repurposing: Confirmatory screen for NB1643 cells (AID 1347109). Also: nearly all actives have a fitted effect of over 45% in size. The essentials:
as §2

Experiment [6] in a line: qHTS of pediatric cancer cell lines to identify multiple opportunities for drug repurposing: Confirmatory screen for A673 cells (AID 1347110).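 Also: cells exposed to compound for 48 h before the viability read; nearly all actives have a fitted effect of over 65% in size.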 In short, it runs like this: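 qHTS titration format: primary MIPE 0.78 nM-46 µM (11 pts), NPC 0.59 nM-46 µM; confirmation 11 pts. 48 h, CTG luminescence.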
The nature of experiment [7]: qHTS of pediatric cancer cell lines to identify multiple opportunities for drug repurposing: Confirmatory screen for BT-12 cells (AID 1347112). Also: nearly all actives have a fitted effect of over 55% in size. The essentials: as §2
Experiment [8] in a line: qHTS of pediatric cancer cell lines to identify multiple opportunities for drug repurposing: Confirmatory screen for SK-N-MC cells (AID 1347111).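 Also: cells exposed to compound for 48 h before the readout; nearly all actives have a fitted effect of over 70% in size.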 In short, it runs like this: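 Seed 500-1,000 cells/well; rest 5 h at 37 degrees C. Pin-transfer compounds, 11-point titration. Incubate 48 h. Add CellTiter-Glo, 15 min RT, read luminescence.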
Experiment [9] is described as follows: qHTS of pediatric cancer cell lines to identify multiple opportunities for drug repurposing: Confirmatory screen for LAN-5 cells (AID 1347113). Also: nearly all actives have a fitted effect of over 65% in size. In short, it runs like this:
as §2

The nature of experiment [10]: qHTS of pediatric cancer cell lines to identify multiple opportunities for drug repurposing: Confirmatory screen for DAOY cells (AID 1347114). Also: nearly all actives have a fitted effect of over 65% in size. In short, it runs like this: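 Viability measured as metabolically active cells via CellTiter-Glo luminescence following 48 hours of compound exposure, 11-point dilutions in confirmatory testing. 500-1,000 cells/well plated 5 hours before dosing; controls were DMSO and 2.3 µM bortezomib.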
Potency is read from the fitted curve at half-maximal effect.

In the case of `COc1ccc(-n2nc(C(N)=O)c3c2C(=O)N(c2ccc(N4CCCCC4=O)cc2)CC3)cc1`, the Potency result in [1], in experiment [2], in experiment [3], in experiment [4], in [5] and in [6] was “inactive” each time. Further, the Potency entry in experiment [7] is “inactive”.

In the case of `C[C@@]12O[C@@H](C[C@]1(O)CO)n1c3ccccc3c3c4c(c5c6ccccc6n2c5c31)CNC4=O`, the Potency in [1] was 4.69 µM (active); in [2], 23.5 µM (active); in experiment [4], 7.43 µM (active); in experiment [5] it was 1.85 µM (active); in experiment [6], 1.04 µM (active); in experiment [8] it was 0.261 µM (active). The Potency in [7] is 14.7 µM (active); in experiment [9], 5.22 µM (active); in experiment [10], 9.27 µM (active). The Potency entry in [3] was “inactive”.

On to `CC1=C(CO)C(=O)O[C@@H]([C@@H](C)[C@H]2CC[C@H]3[C@@H]4C[C@H]5O[C@]56[C@@H](O)C=CC(=O)[C@]6(C)[C@@H]4CC[C@]23C)C1`, for which the Potency was 0.743 µM (active) in experiment [1]; 2.35 µM (active) in experiment [3]; 1.18 µM (active) in experiment [4]; 18.5 µM (active) in experiment [6]; 10.4 µM (active) in [7]. For the same compound, the Potency entry in [2], in experiment [8] and in experiment [10] was “inactive” each time.

With `COc1cc2c(Oc3ccc(NC(=O)C4(C(=O)Nc5ccc(F)cc5)CC4)cc3F)ccnc2cc1OCCCN1CCOCC1`, the Potency was 4.69 µM (active) in [1]; 26.4 µM (active) in experiment [2]; 5.9 µM (active) in experiment [3]; 4.69 µM (active) in experiment [4]; 5.22 µM (active) in [5]; 2.33 µM (active) in experiment [6]. For the same compound, the Potency in experiment [8] is 3.69 µM (active); in experiment [7] it was 13.1 µM (active); in [9], 5.22 µM (active); in experiment [10] it was 11.7 µM (active).

For the compound `COCCn1c2c([n+](Cc3cnccn3)c1C)C(=O)c1ccccc1C2=O`, the Potency in experiment [1] was 0.187 µM (active); in [2], 0.264 µM (active); in experiment [3], 0.0148 µM (active); in [4], 0.0469 µM (active); in experiment [5], 0.208 µM (active); in experiment [6], 0.0165 µM (active). In addition, the Potency in experiment [8] is 0.0093 µM (active); in experiment [7], 0.0093 µM (active); in [9] it was 0.0059 µM (active); in experiment [10], 0.0414 µM (active).

For `C=C1C(=CC=C2CCC[C@]3(C)[C@@H]([C@H](C)C=C[C@H](C)C(C)C)CC[C@@H]23)C[C@@H](O)C[C@@H]1O`, the Potency in experiment [1] is 5.9 µM (active); in experiment [3] it was 3.72 µM (active); in [4], 0.935 µM (active); in experiment [10] it was 20.8 µM (active). Moreover, the Potency result in [2] was “inactive”.

As for `CC(C)C[C@H](NC(=O)CNC(=O)c1cc(Cl)ccc1Cl)B(O)O`, the Potency is 0.235 µM (active) in experiment [1]; 1.05 µM (active) in experiment [2]; 1.87 µM (active) in experiment [3]; 0.469 µM (active) in experiment [4]; 0.465 µM (active) in [6]; 0.465 µM (active) in [7]. The Potency in [10] is 0.185 µM (active). In addition, the Potency entry in experiment [8] is “inactive”.

In the case of `Nc1ccccc1NC(=O)c1ccc(CNc2nccc(-c3cccnc3)n2)cc1`, the Potency in experiment [1] is 3.72 µM (active); in experiment [2], 14.8 µM (active); in experiment [4], 1.18 µM (active); in experiment [6], 2.61 µM (active); in experiment [10] it was 2.93 µM (active). For the same compound, the Potency entry in experiment [3] and in experiment [8] was “inactive” throughout.

As for `C[C@@H](Oc1cc(-c2cnn(C3CCNCC3)c2)cnc1N)c1c(Cl)ccc(F)c1Cl`, the Potency was 18.7 µM (active) in experiment [1]; 18.7 µM (active) in experiment [3]; 18.7 µM (active) in experiment [4]; 5.85 µM (active) in experiment [5]; 3.29 µM (active) in experiment [6]; 5.85 µM (active) in experiment [8]. In addition, the Potency in [9] is 5.85 µM (active). Further, the Potency result in [2] was “inactive”.

For the compound `CN1CCN(c2cc(C(=O)Nc3ccc4c(c3)-c3c(c(C(N)=O)nn3-c3ccc(F)cc3)CC4)c(Cl)cn2)CC1`, the Potency was 23.5 µM (active) in experiment [1]; 20.9 µM (active) in experiment [2]; 16.6 µM (active) in experiment [3]; 20.9 µM (active) in experiment [4]; 23.3 µM (active) in [5]; 14.7 µM (active) in [6]. Moreover, the Potency was 20.8 µM (active) in experiment [8], 16.5 µM (active) in experiment [9] and 23.3 µM (active) in experiment [10].

Regarding `COc1cccc(Nc2c(C(N)=O)cnc3c(C)cc(S(=O)(=O)c4cccc(C(=O)N(C)C)c4)cc23)c1`, the Potency result in experiment [1], in experiment [2], in [3], in experiment [4], in [5] and in experiment [6] was “inactive” throughout. Also, the Potency entry in experiment [7], in [9] and in experiment [10] was “inactive” in each case.

For the compound `C=CC(=O)Nc1cc2c(Nc3ccc(F)c(Cl)c3)ncnc2cc1C#CC(C)(C)N1CCN(C)CC1`, the Potency in experiment [1] was 5.9 µM (active); in [3] it was 11.8 µM (active); in experiment [4], 9.35 µM (active); in experiment [5], 5.37 µM (active); in experiment [6], 4.27 µM (active); in experiment [8], 1.91 µM (active). For the same compound, the figures for the Potency in [7], in experiment [9] and in experiment [10] were 17 µM (active), 5.37 µM (active) and 4.79 µM (active), respectively. Moreover, the Potency entry in [2] is “inactive”.

Consider `C=CC(=O)Nc1cccc(Oc2nc(Nc3ccc(N4CCN(C)CC4)cc3)ncc2Cl)c1`, for which the Potency is 7.43 µM (active) in experiment [1]; 16.6 µM (active) in experiment [2]; 18.7 µM (active) in experiment [3]; 11.8 µM (active) in [4]; 8.27 µM (active) in [5]; 16.5 µM (active) in [6]. Further, the Potency is 1.31 µM (active) in experiment [8], 16.5 µM (active) in experiment [7], 6.57 µM (active) in experiment [9] and 18.5 µM (active) in experiment [10].

As for `Cc1cc(Nc2cc(N3CCN(C)CC3)nc(Sc3ccc(NC(=O)C4CC4)cc3)n2)n[nH]1`, the Potency in [1] was 18.7 µM (active); in experiment [3], 18.7 µM (active); in experiment [4], 11.8 µM (active); in experiment [5] it was 4.14 µM (active); in [6] it was 13.1 µM (active); in experiment [8], 0.131 µM (active). For the same compound, the Potency in experiment [10] is 5.22 µM (active). In experiment [2], the Potency result is “inactive”.

Turning to `O=C(Nc1cn[nH]c1-c1nc2ccc(CN3CCOCC3)cc2[nH]1)NC1CC1`, the Potency in [1] is 7.43 µM (active); in experiment [2] it was 10.5 µM (active); in experiment [4], 4.69 µM (active); in experiment [8] it was 1.65 µM (active). The Potency result in [3], in experiment [6], in experiment [7], in [9] and in [10] was “inactive” each time.
